Test results: PubChem BioAssay (NCATS)
Inconclusive results are not listed. The call rests on the fitted dose curve; in most records, active means well fitted inhibition curve with a large enough effect; inconclusive means small, poorly fitted or top-dose-only effect; inactive means flat fitted curve, though single readings scatter.

Assay: qHTS for Inhibitors of Plasmodium falciparum (7G8) proliferation (AID 504316);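 further: 0% = DMSO vehicle and -100% = 0.29 µM artemisinin full kill; nearly all actives have a fitted effect of over 65% in size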
Conditions: P. falciparum 7G8 in erythrocytes, SYBR Green DNA, 72 h; series mostly up to 6.7 µM; activity change, negative = inhibition: at the top concentration
How it was run: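 Erythrocytes infected with P. falciparum line (0.3% parasitemia, 2.5% hematocrit final) incubated with compounds 72 h at 37 °C, 5% CO2; SYBR Green lysis buffer added, fluorescence read next day. Normalized to 0.29 uM artemisinin and DMSO.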

Activity change, negative = inhibition, inactive:
COC(=O)C1=C(C(=O)OC)[C@@H]2Nc3ccccc3[C@@]23C[C@@H](C(=O)OC)N(S(=O)(=O)c2cccs2)C3=N1 -2.04%
CCOC(=O)CN1C(=O)N[C@@H](CCc2ccccc2)C(C(=O)OC)=C1C 4.15%
CC(C)(C)OC(=O)NCCCC1=CC2=CC(=O)C(C)(OC(=O)c3cccs3)C(=O)C2=CO1 (configuration not stated) -14.2%
COC(=O)C1=C(C(=O)OC)[C@@H]2N(Cc3ccccc3)c3ccccc3[C@@]23CCC(=O)N(CC2CCCCC2)C3=N1 4.47%
COC(=O)[C@H]1[C@@H](C)N(Cc2ccccc2)C(=O)N[C@H]1c1cccc(C(F)(F)F)c1 0.543%
CC1(OC(=O)C2CCCC2)C(=O)C=C2C=C(c3ccsc3)N(c3ccc(CO)cc3)C=C2C1=O (configuration not stated) -1.41%
COC(=O)N[C@@H](c1cccc(C)c1)C(C(C)=O)C(=O)OC (some centres not stated) -0.681%
COC(=O)C1=C(C(=O)OC)[C@@H]2Nc3ccccc3[C@@]23C[C@@H](C(=O)OC)N(C(=O)c2ccc(Br)cc2)C3=N1 -8.47%
CCCCC1=CC2=CC(=O)C(C)(OC(=O)CC)C(=O)C2=CN1c1ccccc1 (configuration not stated) 0.496%
CCN(CC)CCCN1C=C2C(=O)C(C)(OC(=O)CCC(=O)OC)C(=O)C(Br)=C2C=C1c1ccc(OC)cc1 (configuration not stated) -3.04%
C=CC1=C2C=C(C3CC3)N(Cc3ccco3)C=C2C(=O)C(C)(OC(=O)c2ccco2)C1=O (configuration not stated) 1.12%
CC#CCN1c2ccccc2[C@]23C[C@@H](C(=O)OC)N(C(C)=O)C2=NC(C(=O)OC)=C(C(=O)OC)[C@H]13 -5.63%
CCCCC1=CC2=C(c3ccco3)C(=O)C(C)(OC(=O)c3ccc(OC)cc3)C(=O)C2=CN1CCc1c[nH]c2ccccc12 (configuration not stated) 2.89%
C=CCN1c2ccccc2[C@]23C[C@@H](C(=O)OC)N(C(C)=O)C2=NC(C(=O)OC)=C(C(=O)OC)[C@H]13 3.12%
CCOC(=O)CN1C(=O)N[C@@H](CCc2ccccc2)[C@@H](C(=O)OC)[C@H]1C 0.705%
CCN1C(=O)N[C@@H](c2cccc(F)c2)C(C(C)=O)=C1C -2.3%
COc1cccc([C@@H]2Oc3ccc(Br)cc3C(=O)[C@@H]2OC(=O)Nc2cc(OC)c(OC)c(OC)c2)c1 1.88%
C=CCN1c2ccccc2[C@]23C[C@@H](C(=O)OC)N(C(=O)COCc4ccccc4)C2=NC(C(=O)OC)=C(C(=O)OC)[C@H]13 1.37%
COC(=O)CCC(=O)OC1(C)C(=O)C=C2C=C(C3CC3)N(CCN3CCOCC3)C=C2C1=O (configuration not stated) -1.41%
CCCCC1=CC2=C(c3ccco3)C(=O)C(C)(OC(=O)c3ccc(OC)cc3)C(=O)C2=CN1C1CCCC1 (configuration not stated) 2.52%
CC[C@@H](C)CN1C(=O)N[C@@H](c2ccccc2)C(C(C)=O)=C1C 1.04%
CCN1C(=O)N[C@@H](c2cccs2)C(C(C)=O)=C1C -1.1%
COC(=O)[C@@]1(C=C2c3ccc(F)cc3[C@@H](OC)[C@@H]2C)[C@@H]2CC=C[C@@H]21 -16.1%
COC(=O)C1=C(C(=O)OC)[C@@H]2N(C)c3ccccc3[C@@]23C[C@@H](CO)N(C(=O)c2cc(C)oc2C)C3=N1 -23.1%
COC/C=C/C1=CC2=CC(=O)C(C)(OC(=O)c3cnc4ccccc4n3)C(=O)C2=CN1CCOC (configuration not stated) 2.97%
COC(=O)C1=C(C)N(Cc2ccco2)C(=O)N[C@@H]1c1ccco1 2.2%
CC(C)(C)N1C(=O)[C@@H]2[C@H]3[C@H](O)[C@H](O)CC(=NOCc4ccccc4)[C@H]3CC[C@H]2C1=O -14.5%
COC(=O)CCCC1=CC2=C(c3ccccc3)C(=O)C(C)(OC(=O)C3CCCC3)C(=O)C2=CN1Cc1ccccc1 (configuration not stated) -7.35%
COC(=O)C1=C(C(=O)OC)[C@@H]2N(C)c3ccc(OC)cc3[C@@]23C[C@@H](C(=O)OC)N(C(C)=O)C3=N1 -0.422%
CCCCC1=CC2=CC(=O)C(C)(OC(=O)CC)C(=O)C2=CN1CCCN(CC)CC (configuration not stated) 5.74%
C=CCOC(=O)N[C@H](C(C(=O)OC)=C(C)NCc1ccccc1)c1ccc(C)cc1 0.327%
CCN1C(=O)N[C@@H](c2cccc(C(F)(F)F)c2)C(C(=O)OC)=C1C -2.08%
COC(=O)CCCC1=CC2=CC(=O)C(C)(OC(=O)c3cccs3)C(=O)C2=CN1Cc1ccccc1 (configuration not stated) 1.62%
COC/C=C/C1=CC2=CC(=O)C(C)(OC(=O)c3cnc4ccccc4n3)C(=O)C2=CN1C1CCCC1 (configuration not stated) -1.92%
COC(=O)CCCC1=CC2=CC(=O)C(C)(OC(=O)CCc3ccccc3)C(=O)C2=CO1 (configuration not stated) -13.3%
CCN1C(=O)N[C@@H](c2cccs2)C(C(=O)OC)=C1C -0.844%
CCCCC1=CC2=CC(=O)C(C)(OC(=O)CC)C(=O)C2=CN1Cc1ccccc1 (configuration not stated) 2.23%
